PTHR1 ag – qHTS for PTHR1 Agonists: Primary Screen; HEK293 GP2 PTHR1 cells, GloSensor cAMP luminescence, 1 h; Potency, µM (highest dose often 115 µM), for the others: top-dose activation, most hits filed as activators; hit rate 0.075% among 410,000; AID 743266, 2014; also: potency is read from the fitted curve at half-maximal effect; nearly all actives have a fitted effect of over 55% in size
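HEK-293-derived GP2 cells expressing PTHR1 and a GloSensor cAMP reporter, 3,000/well, plated overnight, given luciferin plus IBMX (each 0.5 mM as added) for 1 h at 37 °C, then compound for 1 h at 37 °C. Luminescence was read after 15 min at room temperature.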
RXFP1 antagonist – qHTS Assay for Antagonists of the Relaxin Receptor RXFP1 | Relaxin receptor 1 (Homo sapiens), Q9HBX9 | HEK293-RXFP1, relaxin-stimulated cAMP HTRF, 30 min; stronger effect = lower value | activity change, negative = inhibition, % at 57.5 µM | hit rate 0.59% among 350,000;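 active = activity change of -60% or lower, but not beyond a set lower limit; inconclusive = change between -60% and -40%, or beyond the set limit; inactive = change above -40%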; also: % is scaled to controls: 0 for no effect and ±100 for the full control effect
Target sequence (Q9HBX9 whole entry, looked up): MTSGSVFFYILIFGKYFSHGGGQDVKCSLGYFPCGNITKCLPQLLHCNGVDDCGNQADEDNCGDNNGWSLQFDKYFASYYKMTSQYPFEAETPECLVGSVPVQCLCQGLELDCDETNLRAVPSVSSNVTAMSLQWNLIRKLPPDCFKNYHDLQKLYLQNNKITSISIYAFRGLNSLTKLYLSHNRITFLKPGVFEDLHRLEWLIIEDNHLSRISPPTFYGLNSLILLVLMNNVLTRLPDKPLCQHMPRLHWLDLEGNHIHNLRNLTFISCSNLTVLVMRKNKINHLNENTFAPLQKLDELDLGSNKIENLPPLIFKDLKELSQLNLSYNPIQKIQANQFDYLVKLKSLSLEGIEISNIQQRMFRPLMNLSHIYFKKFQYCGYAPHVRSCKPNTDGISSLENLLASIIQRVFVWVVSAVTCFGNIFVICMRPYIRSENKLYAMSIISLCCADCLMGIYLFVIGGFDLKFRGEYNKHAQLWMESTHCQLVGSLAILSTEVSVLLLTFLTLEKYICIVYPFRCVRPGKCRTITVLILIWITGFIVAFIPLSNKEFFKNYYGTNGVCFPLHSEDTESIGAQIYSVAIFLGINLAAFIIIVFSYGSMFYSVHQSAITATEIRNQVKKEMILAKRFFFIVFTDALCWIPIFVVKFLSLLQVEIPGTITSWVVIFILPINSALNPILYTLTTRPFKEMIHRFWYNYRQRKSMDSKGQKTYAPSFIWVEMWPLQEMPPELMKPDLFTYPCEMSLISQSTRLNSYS
HEK293 tox – qHTS of GLP-1 Receptor Inverse Agonists: Cytotox Screen | Potency, µM (highest dose often 38.3 µM), without a hit: at the highest dose activity change, negative = inhibition, usual class: inhibitors | HEK293 cAMP-luciferase reporter cells, luminescence, 24 h | hit rate 0.13% among 410,000;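 also: loss of luciferase light is scored as toxicity; potency is read from the fitted curve at half-maximal effect; % is scaled to controls: 0 for no effect and ±100 for the full control effect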
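Compound-treated cells are incubated 24 hr at 37 deg C under 5% CO2 after a 12 hour attachment period, then luciferase detection reagent is added and luminescence is measured following 12 min at room temperature; lowered signal indicates toxicity.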
RXFP1 agonist – qHTS Assay for Agonists of the Relaxin Receptor RXFP1; Relaxin receptor 1 (Homo sapiens), Q9HBX9; HEK293T-RXFP1 cAMP TR-FRET, 30 min; response scale: percent of porcine relaxin response, buffer zero; Potency, µM (doses to about 57.5 µM), for the others: at the highest dose activation, most hits filed as activators; hit rate 0.3% among 370,000; AID 2676, 2010; also: potency is read from the fitted curve at half-maximal effect; % is scaled to controls: 0 for no effect and ±100 for the full control effect; nearly all actives have a fitted effect of over 60% in size
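HEK293 cells stably expressing RXFP1, treated 30 min at 37C with compounds plus PDE4 inhibitor Ro 20174; cAMP measured by HTRF TR-FRET. Normalized to buffer and 29 nM porcine relaxin; EC50 by Hill fit.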
TSHR antagonist – Antagonists of the Thyroid Stimulating Hormone Receptor: HTS campaign | hit rate 0.2% among 330,000 | TSHR-expressing cells, TSH-stimulated cAMP HTRF, 2 h; stronger effect = lower value | activity change, negative = inhibition, % at 11.5 µM | AID 504810, 2011 | Thyrotropin receptor (Homo sapiens), P16473;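 active = activity change below a set negative limit, meaning inhibition stronger than a set level, cut at about -70% in these data; inconclusive = activity change between two set negative limits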; also: % is scaled to controls: 0 for no effect and ±100 for the full control effect
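Antagonism was scored as loss of TSH-driven cAMP in TSHR cells, stimulated with 4nM TSH (EC80) for 2 hours at 37 deg C and detected by homogeneous HTRF competition immunoassay.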
NPSR antag – qHTS Assay for Antagonists of the Neuropeptide S Receptor: cAMP Signal Transduction; Q6W5P4; CHO-NPSR cells, cAMP TR-FRET, antagonist mode; Potency, µM (series often up to 38.3 µM), inactives show at the top dose activity change, negative = inhibition, hits mostly inhibitors; hit rate 1% among 220,000; AID 1461, 2008; also: potency is read from the fitted curve at half-maximal effect; % is scaled to controls: 0 for no effect and ±100 for the full control effect; nearly all actives have a fitted effect of over 50% in size
Numbers without * were called inactive; i = inactive; ? = inconclusive; · = no result given; ! = repeats disagree; [ ] = dose if it differs, or a comment. This excerpt belongs to a sample that is enriched for hits. Unless noted, calls follow the shape of the dose curve; as a rule, active = well fitted curve in the direction sought with a large enough effect; inconclusive = small, poorly fitted or top-dose-only effect, or another doubt; inactive = no such curve, though single readings can be large; an effect the other way counts as inactive or inconclusive.

SMILES	PTHR1 ag	RXFP1 antagonist	HEK293 tox	RXFP1 agonist	TSHR antagonist	NPSR antag
CCCCCCC(=O)Nc1nc(C)c(-c2csc(Nc3cc(OC)ccc3OC)n2)s1	?	·	-2%	2%	-11	-22%[46.1 µM]
Cc1cc(C(=O)Nc2ccc(C(C)C)cc2)c2c(C)nn(-c3ccccc3)c2n1	-7%	·	-4%	4%	·	·
COc1ccc2nc(NC(=O)c3nc(S(=O)(=O)Cc4ccc(C)cc4)ncc3Cl)sc2c1	-96%	-91*	3%	3%	·	·
CCCCCC[C@@H](CCC)C(=O)O	·	-5	·	·	·	·
COc1ccc(-c2csc(Nc3ccccn3)n2)cc1OC	-33%	-84*	3%	-1%	-17	·
CCOc1cc(C(=O)NCc2nc(-c3cccc(C)c3)no2)cc(OCC)c1OCC	-3%	2	12%	-2%	·	·
CC(=O)c1ccc(/C=C/c2nc3ccccc3n2C)o1	-23%	49	i	25µM*	6	-45%
C=C1C(=O)C=C2CN(C(=O)c3ccccc3)[C@@](Cc3ccc(F)cc3)(C(=O)OC)[C@@H]12	-65%	·	?	-2%	-18	1.6µM*
Cc1nc2scc(C)n2c(=O)c1S(=O)(=O)N1CCN(c2ccccn2)CC1	-7%	18	?	25µM*	15	·
O=C(CSc1cccc[n+]1[O-])c1cc2ccccc2o1	-61%[57.5 µM]	-30	-20%	-1%	-4	7.9µM*
Cc1ccc(-c2cc(C(F)F)n3ncc(C(=O)Nc4c(C)nn(Cc5ccccc5Cl)c4C)c3n2)cc1	-6%[57.5 µM]	-4	5%	0%	-8	4µM*
OC[C@@H]1CN(Cc2ccncc2)C[C@H](n2cnc3c(N4CCOCC4)ncnc32)O1	-15%	·	0%	·	·	·
COc1ccc(C(=O)NCCNc2ncc(C(F)(F)F)cc2Cl)cc1[N+](=O)[O-]	-34%	-11	1%	7%	-10	·
Cc1[nH]c(=S)[nH]c(=O)c1CCOc1ccccc1	i	-81*	-10%	-1%	10	-10%[46.1 µM]
CCNC(=O)[C@@H]1CCCN1C(=O)[C@H](CCCN=C(N)N)NC(=O)[C@H](CC(C)C)NC(=O)CNC(=O)[C@H](Cc1ccc(O)cc1)NC(=O)[C@H](CO)NC(=O)[C@H](Cc1c[nH]c2ccccc12)NC(=O)[C@H](Cc1cnc[nH]1)NC(=O)[C@@H]1CCC(=O)N1	·	-9	·	·	·	·
Cc1ccc(C(=O)c2cn(CC(=O)NC3CCCCC3)c3nc(C)ccc3c2=O)cc1	i	-9	5%	16%	·	·
CCCCC(C)Sc1nc2c([nH]1)c(=S)n(C)c(=O)n2C (stereo not drawn)	-60%	-39	?	·	·	·
Cc1ccc(Cn2ccnc2SCC(=O)Nc2nnc(C)s2)cc1	-22%	-6	0%	0%	·	·
Cc1[nH]n(-c2ccc([N+](=O)[O-])cc2)c(=O)c1C=NCCN1CCN(C(=O)C(C)C)CC1	-24%	8	-18%	25µM*	34	5%
NC(=O)C1CCN(c2nc(-c3cccc4ccccc34)cs2)CC1	·	·	·	·	4	·
O=C(CCc1nc(-c2ccccc2F)no1)Nc1ccc(Oc2ccccc2)cc1	-7%	-7	?	0%	-73*	0%[46.1 µM]
CC/C=C(/C(=O)N[C@@H]1C(=O)N2C(C(=O)OCOC(=O)C(C)(C)C)=C(COC(N)=O)CS[C@H]12)c1csc(N)n1	·	-14	·	·	·	·
NC(=O)c1nsc(C(=O)N(c2ccc(Cl)cc2)C(C(=O)NCC2CCCO2)c2cccs2)c1N (stereo not drawn)	-18%	-62*	-6%	2%	17	30%
COc1cccc(NC(=O)C2CCCN2C(=O)Nc2ccccc2)c1 (stereo not drawn)	-25%	3	-22%	1%	-10	·
O=C1/C(=C/c2ccc([N+](=O)[O-])cc2)C=C(c2ccccc2)N1c1ccccc1	?	9	34%	1%	1	-19%[46.1 µM]
SMILES	PTHR1 ag	RXFP1 antagonist	HEK293 tox	RXFP1 agonist	TSHR antagonist	NPSR antag
CCCCn1c(N)c(N(CCOC)C(=O)CSCc2ccc(Cl)c(Cl)c2)c(=O)[nH]c1=O	-18%	1	6%	1%	-17	·
COc1cc(NC(=O)CC[C@H]2O[C@@H](n3cnc4c(NC(=O)c5ccccc5)ncnc43)[C@H](O)[C@@H]2O)cc(OC)c1OC	-15%	·	2%	·	·	·
NC(=O)C1CCN(c2nc(-c3ccccc3)cs2)CC1	·	·	·	·	2	·
Cc1[nH]c(=S)c(C#N)c(C)c1CC(=O)c1ccc(Br)cc1	14µM*	-70*	-2%	7%	-2	·
Cc1ccccc1C(=O)Nc1nnc(S(=O)(=O)N(C)Cc2ccc(Cl)cc2)s1	-66%	-17	12%	10%	·	·
Cc1ccc2c(c1)c(=O)c(C(=O)c1ccncc1)cn2CC(=O)Nc1c(C)cccc1C	i	-5	0%	1%	·	·
NC(=S)NN=C1CCCCCCCC1	?	-12	?	·	·	·
O=C(O)/C=C/C(=O)Nc1ccc(Oc2ccccc2)cc1	-15%	-17	22%	-2%	-7	-5%
CN(Cc1cccnc1)C(=O)CNC(=O)COc1ccccc1	i	13	8%	1%	8	·
COc1cc2c(cc1OC)-c1cc3ccc4c(c3c[n+]1CC2)OCO4	-21%	·	-6%	9%	-27	13µM*
Cc1ccc(NC(=O)/C(=C\c2ccc([N+](=O)[O-])cc2)NC(=O)c2ccccc2)cc1	-2%[57.5 µM]	-8	-7%	-1%	7	-9%[46.1 µM]
COc1ccc(-c2csc(NC(=O)C3=NN(c4ccccc4)C(=O)CC3)n2)cc1	-29%	-9	-22%	1%	-78*	14%
CCCN1CCN(CCCNC(=O)c2cc3c(s2)-c2ccccc2OC3)CC1	-16%	0	?	18%	-72*	·
CSc1ccc(NC(=O)NCCCN2CCC(Cc3ccccc3)CC2)cc1	i	-9	?	1%	9	·
COc1ccc(/C=C2/N=C3CCCCCN3C2=O)cc1OC	i	-8	-4%	-4%	-7	-7%[46.1 µM]
O=C(NCCCN1CCOCC1)c1ccc2c(c1)N(Cc1ccc(Cl)cc1)C(=O)c1ccccc1S2=O (stereo not drawn)	-15%	-8	-1%	0%	-97*	·
CCN(CC)c1ccc(NC(=O)c2cccn2-c2nnc(N3CCCCC3)s2)c(C)c1	-29%	-60*	1%	-2%	·	·
COc1ccc(C(=O)OCC(=O)c2ccc[nH]2)cc1	-24%	-1	-7%	1%	2	·
Cc1ccc(-n2cc(-c3ccccc3)c3c(=O)[nH]cnc32)cc1	-95%	·	6%	0%	-6	-32%
Cc1ccccc1NC(=O)c1cc2ccccn2n1	-91%	-2	-3%	1%	-84*	11%
CCSc1ncc(Cl)c(C(=O)Nc2ccccc2)n1	-9%	·	-1%	0%	-11	-46%

Source: PubChem BioAssay (National Center for Advancing Translational Sciences (NCATS))
